Experimental data as given in PubChem BioAssay (NCATS).
Inconclusive results are not listed. A call without a number means that no potency is given here. The source made the active and inactive calls. Calls come from the whole dose curve; as a rule, active = well fitted inhibition curve with a large enough effect; inconclusive = small, poorly fitted or top-dose-only effect; inactive = flat fitted curve, though single readings scatter.

The molecules below were run against Ubiquitin carboxyl-terminal hydrolase 1 (Homo sapiens) (UniProt O94782) (assay: Inhibitors of USP1/UAF1: Pilot qHTS (AID 504865; note: nearly all actives have a fitted effect of over 35% in size)). Settings: purified USP1/UAF1, Ub-rhodamine cleavage fluorescence; series mostly up to 54.9 µM.
Chain of Ubiquitin carboxyl-terminal hydrolase 1 (Homo sapiens) (O94782 whole entry, looked up): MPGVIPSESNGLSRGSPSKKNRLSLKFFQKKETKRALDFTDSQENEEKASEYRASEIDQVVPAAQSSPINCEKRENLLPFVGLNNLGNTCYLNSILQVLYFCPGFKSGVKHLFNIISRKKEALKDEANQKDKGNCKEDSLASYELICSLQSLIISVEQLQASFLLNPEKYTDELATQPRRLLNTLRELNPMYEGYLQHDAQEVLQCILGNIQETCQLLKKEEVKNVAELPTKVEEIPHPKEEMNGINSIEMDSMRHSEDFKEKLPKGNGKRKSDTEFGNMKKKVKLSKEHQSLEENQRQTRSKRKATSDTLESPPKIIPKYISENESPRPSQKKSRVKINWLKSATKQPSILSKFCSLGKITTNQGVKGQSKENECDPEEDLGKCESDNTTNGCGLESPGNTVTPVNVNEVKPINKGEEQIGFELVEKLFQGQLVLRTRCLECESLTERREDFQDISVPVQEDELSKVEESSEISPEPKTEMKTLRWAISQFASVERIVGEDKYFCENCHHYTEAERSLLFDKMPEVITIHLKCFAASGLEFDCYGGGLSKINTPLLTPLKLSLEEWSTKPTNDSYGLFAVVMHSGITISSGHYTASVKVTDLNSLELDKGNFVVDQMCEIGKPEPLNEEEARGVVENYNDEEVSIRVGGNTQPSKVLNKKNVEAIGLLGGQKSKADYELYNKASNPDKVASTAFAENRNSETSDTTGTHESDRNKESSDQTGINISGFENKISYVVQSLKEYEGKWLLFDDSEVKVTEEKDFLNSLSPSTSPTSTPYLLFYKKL
Source text: Deubiquitinating enzymes (DUBs) are a class of enzymes that can cleave isopeptide bond formed between the C-terminal carboxylate of ubiquitin and a lysine side-chain amino group on the target protein. Among them, ubiquitin specific proteases (USPs) constitute the largest DUB family. Human USPs are emerging as promising targets for pharmacological intervention because of their connection to a number of human diseases, including prostate, colon and breast cancer (1, 2), pediatric acute lymphoblastic leukemia (3), and familial cylindromatosis (4). The advantage of inhibiting USPs lies in the potential specificity of therapeutic intervention that can lead to better efficacy and reduce nonspecific side effects.
In a collaboration between the University of Delaware and the NIH Chemical Genomics Center, a high-throughput screen assay was developed to screen for USP1/UAF1 inhibitors. This miniaturized assay has a fluorescent read-out and is used to screen the NIH Molecular Libraries Small Molecule Repository (MLSMR) in order to identify a small molecule that inhibits USP1.
NIH Chemical Genomics Center [NCGC]
NIH Molecular Libraries Probe Centers Network [MLPCN]
Assay Submitter (PI): Zhihao Zhuang, University of Delaware
1. Priolo, C., et al. (2006) The isopeptidase USP2a protects human prostate cancer from apoptosis. Cancer Res 66, 8625-8632
2. Popov, N., et al. (2007) The ubiquitin-specific protease USP28 is required for MYC stability. Nat Cell Biol 9, 765-774
3. De Pitta, C., et al. (2005) A leukemia-enriched cDNA microarray platform identifies new transcripts with relevance to the biology of pediatric acute lymphoblastic leukemia. Haematologica 90, 890-898
4. Kovalenko, A., et al. (2003) The tumour suppressor CYLD negatively regulates NF-kappaB signalling by deubiquitination. Nature 424, 801-805
3 microliters of reagents (buffer in columns 3 and 4 as negative control and 1nM USP1/UAF1 complex in columns 1, 2, and 5-48) are dispensed into Greiner black solid bottom 1536-well assay plates. Compounds are then transferred via Kalypsys pin tool equipped with 1536-pin array (10nl slotted pins, V&P Scientific, San Diego, CA). Following an incubation step of 15 min at room temperature, 1ul of Ub-Rho substrate (150nM final concentration) is added to initiate the reaction. The plates are immediately centrifuged at 1000 rpm for 15 seconds, and subsequently transferred to a ViewLux high-throughput CCD imager (PerkinElmer) wherein kinetic measurements of fluorescence are acquired using 480 nm excitation/540 nm emission filter set (6 reads every 60 seconds, see Table 1). All reagents are diluted in an assay buffer consisting of 50mM HEPES (pH 7.8), 0.5mM EDTA, 0.1 mg/ml BSA, 1mM TCEP, and 0.01% Tween-20.
Potency is the fitted concentration of half-maximal effect.

SMILES	Potency
COc1cccc(Nc2ncc3ncc(=O)n(Cc4ccc(F)cc4)c3n2)c1	inactive
COc1ccc2[nH]cc(CCNc3ncnc4ccc(-c5cccc(C#N)c5)cc34)c2c1	inactive
CN1CCN(c2ncc3nc(-c4ccccc4)c(=O)n(Cc4cccs4)c3n2)CC1	inactive
CCN1/C(=C/C=C/C=C/c2sc3ccccc3[n+]2CC)Sc2ccccc21	22.4 µM (active)
COc1ccc(Oc2ncc3nc(-c4ccc(F)cc4)c(=O)n(C[C@H]4CCCO4)c3n2)cc1	inactive
COc1ccccc1-c1ccc2ncnc(N3CCOCC3)c2c1	inactive
Cc1cccc(CNc2ncncc2-c2ccccc2C)c1	inactive
COCCNc1ncnc2ccc(-c3ccccc3OC)cc12	inactive
S=C1NC=NC2N=CNC12 (stereo not given)	inactive
COCCn1c(=O)c(CCc2ccccc2)nc2cnc(N(C)C)nc21	inactive
COCCn1c(=O)c(-c2ccc(F)cc2)nc2cnc(Nc3cccc(OC)c3)nc21	inactive
CN(Cc1ccco1)c1nc(-c2cccnc2)nc2ccccc12	inactive
CN(C)c1ccc(-c2nccc(NCc3cccs3)n2)cc1	inactive
CN(Cc1ccco1)c1cc(-c2ccc3c(c2)OCO3)ncn1	inactive
CNc1ncncc1-c1ccccc1CN(C)C	inactive
COc1ccccc1CNc1ncncc1-c1ccccc1C(F)(F)F	inactive
C=C[C@]1(C)C[C@@H](OC(=O)CSCCN(CC)CC)[C@]2(C)C(C)CC[C@]3(CCC(=O)[C@H]32)[C@@H](C)[C@@H]1O (stereo not given in full)	inactive
O=c1c(-c2ccccc2)nc2cnc(N3CCOCC3)nc2n1CCc1ccccc1	inactive
C1OCOCO1	inactive
COc1cccc(Nc2ncc3ncc(=O)n(CCC#N)c3n2)c1	inactive

SMILES	Potency
COc1cccc(-c2ccc3ncnc(N4CCNCC4)c3c2)c1	inactive
CN(C)c1ncc2nc(CCc3ccccc3)c(=O)n(CCc3ccccc3)c2n1	inactive
N#CCCn1c(=O)c(-c2cccc(C#N)c2)nc2cnc(Oc3cccc(Cl)c3)nc21	inactive
COc1cccc(-c2ccc3ncnc(NCc4ccc(OC)cc4OC)c3c2)c1	inactive
CN(C)c1ncnc2ccc(-c3cccc(NS(C)(=O)=O)c3)cc12	inactive
Cc1nc2cnc(Oc3cccc(Cl)c3)nc2n(Cc2ccc(F)cc2)c1=O	inactive
COCCn1c(=O)c(CCc2ccccc2)nc2cnc(Oc3ccccc3)nc21	inactive
COCCn1c(=O)c(-c2cccc(C#N)c2)nc2cnc(OCc3ccccc3)nc21	inactive
CC1(C)S[C@@H]2[C@H](NC(=O)COc3ccccc3)C(=O)N2[C@H]1C(=O)O	inactive
COc1ccccc1CNc1cc(-c2ccccc2CN(C)C)ncn1	inactive
Cc1cnc(CNc2ncnc3ccc(-c4ccccc4C)cc23)cn1	inactive
CCC(C)n1ncn(-c2ccc(N3CCN(c4ccc(OCC5COC(Cn6cncn6)(c6ccc(Cl)cc6Cl)O5)cc4)CC3)cc2)c1=O (stereo not given)	inactive
COc1ccc2[nH]cc(CCNc3ncncc3-c3ccoc3)c2c1	inactive
COc1ccc2[nH]cc(CCNc3ncncc3-c3ccccc3C(F)(F)F)c2c1	inactive
COc1cccc(-c2cncnc2NCCc2c[nH]c3ccc(OC)cc23)c1	inactive
COc1cccc(Cn2c(=O)cnc3cnc(Nc4cccc(OC)c4)nc32)c1	inactive
COc1ccc(-c2nc3cnc(Oc4cccc(Cl)c4)nc3n(C[C@H]3CCCO3)c2=O)cc1	inactive
CN(C)C(=O)c1ccc(-c2nc(Nc3ccccc3)c3ccccc3n2)cc1	inactive
COc1ccc2[nH]cc(CCNc3ncncc3-c3ccc4c(c3)OCO4)c2c1	inactive
COc1ccc(-c2nc3cnc(N4CCN(C)CC4)nc3n(CCc3ccccc3)c2=O)cc1	inactive
